In this assay the test system is NCI-H1944. Description: normalised cell viability (NPI; 0 = phenylarsine oxide control, 1 = DMSO control) (fraction of DMSO control); NCI-H1944 is a non-small cell lung cancer line; higher = more viable cells (less compound toxicity). The settings on record: 6 days.
Setting [1] is: glucocorticoid arm: hydrocortisone 2.75 uM co-treatment, compound 1 µM.
The mark [2] stands for this setting: glucocorticoid arm: hydrocortisone 2.75 uM co-treatment, compound 5 µM.
The mark [3] stands for this setting: glucocorticoid arm: hydrocortisone 2.75 uM pre-treated 2 days and continued, compound 1 µM.
[4] abbreviates: glucocorticoid arm: hydrocortisone 2.75 uM pre-treated 2 days and continued, compound 5 µM.
[5] abbreviates: glucocorticoid arm: vehicle, compound 1 µM.
Setting [6] is: glucocorticoid arm: vehicle, compound 5 µM.

The structures appear in SMILES notation. Counter-ions that a name gives are not always drawn. ± gives the standard deviation of the averaged measurements. Whole data set: some 1,900 compounds, median “normalised cell viability (NPI; 0 = phenylarsine oxide control, 1 = DMSO control)” near 1, cut for the lowest 2% near 0.039. The sample holds the lowest values, similar compounds and a random draw of the others, so the mix is not that of the screen.
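Note: CTB read-out in 384-well plates, triplicate wells, NPI normalised per plate against 1 µM phenylarsine oxide (0) and 0.1% DMSO (1) controls.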

Turning to `CC(=O)O[C@H]1C(=O)[C@@]2(C)[C@H]([C@H](OC(=O)c3ccccc3)[C@]3(O)C[C@H](OC(=O)[C@H](O)[C@@H](NC(=O)c4ccccc4)c4ccccc4)C(C)=C1C3(C)C)[C@]1(OC(C)=O)CO[C@@H]1C[C@@H]2O` [Paclitaxel; Taxol], the normalised cell viability is 0.131 ± 0.0057 under setting [1]; 1.03 ± 0.01 under setting [2]; 0.466 ± 0.032 under setting [3]; 1.02 ± 0.011 under setting [4]; 0.0302 ± 0.0049 under setting [5]; 1.01 ± 0.01 under setting [6].

As for `CC(=O)O[C@H]1C(=O)[C@@]2(C)[C@H]([C@H](OC(=O)c3ccccc3)[C@]3(O)C[C@H](OC(=O)[C@H](O)[C@@H](NC(=O)c4ccccc4)c4ccccc4)C(C)=C1C3(C)C)[C@]1(OC(C)=O)CO[C@@H]1C[C@@H]2O` [Taxol], the normalised cell viability by setting is: under setting [1], 0.122 ± 0.012; under setting [2], 0.117 ± 0.015; under setting [3], 0.8513 ± 0.0064; under setting [4], 0.802 ± 0.051; under setting [5], 0.0515 ± 0.0084; under setting [6], 0.0382 ± 0.0051.

Take `CC(=O)O[C@@]12CO[C@@H]1C[C@H](O)[C@@]1(C)C(=O)[C@H](O)C3=C(C)[C@@H](OC(=O)[C@H](O)[C@@H](NC(=O)OC(C)(C)C)c4ccccc4)C[C@@](O)([C@@H](OC(=O)c4ccccc4)[C@H]21)C3(C)C` [Docetaxel]: the normalised cell viability under setting [1] is 0.159 ± 0.0035; the normalised cell viability under setting [2] was 0.163 ± 0.0095; the normalised cell viability under setting [3] is 0.462 ± 0.023; the normalised cell viability under setting [4] came to 0.518 ± 0.015; the normalised cell viability under setting [5] was 0.049 ± 0.0034; the normalised cell viability under setting [6] was determined as 0.0428 ± 0.0097.

As for `CO[C@H]1C(=O)[C@]2(C)[C@@H](OC)C[C@H]3OC[C@@]3(OC(C)=O)[C@H]2[C@H](OC(=O)c2ccccc2)[C@]2(O)C[C@H](OC(=O)[C@H](O)[C@@H](NC(=O)OC(C)(C)C)c3ccccc3)C(C)=C1C2(C)C` [Cabazitaxel], the normalised cell viability by setting is: under setting [1], 0.191 ± 0.012; under setting [2], 1.05 ± 0.021; under setting [3], 0.468 ± 0.0065; under setting [4], 1.05 ± 0.015; under setting [5], 0.0505 ± 0.01; under setting [6], 1.007 ± 0.0058.

On to `COC(=O)C1=C(C)NC(C)=C([N+](=O)[O-])C1c1ccccc1C(F)(F)F` (racemic), for which the normalised cell viability is, setting by setting: under setting [1], 0.99 ± 0.0072; under setting [2], 0.942 ± 0.02; under setting [3], 0.9753 ± 0.0031; under setting [4], 0.9355 ± 0.00071; under setting [5], 0.962 ± 0.01; under setting [6], 0.947 ± 0.011.

With `CCC1=C[C@@H]2CN(C1)Cc1c([nH]c3ccccc13)[C@@](C(=O)OC)(c1cc3c(cc1OC)N(C)[C@H]1[C@@](O)(C(=O)OC)[C@H](OC(C)=O)[C@]4(CC)C=CCN5CC[C@]31[C@@H]54)C2` [Vinorelbine tartrate], the normalised cell viability was found to be 0.327 ± 0.0017 under setting [1]; 0.35 ± 0.02 under setting [2]; 0.629 ± 0.017 under setting [3]; 0.683 ± 0.036 under setting [4]; 0.0577 ± 0.0028 under setting [5]; 0.0356 ± 0.0026 under setting [6].

With `CC[C@]1(O)C[C@@H]2CN(CCc3c([nH]c4ccccc34)[C@@](C(=O)OC)(c3cc4c(cc3OC)N(C)[C@H]3[C@@](O)(C(=O)OC)[C@H](OC(C)=O)[C@]5(CC)C=CCN6CC[C@]43[C@@H]65)C2)C1` [Vinblastine sulfate salt; Vinblastine sulfate], the normalised cell viability by setting is: under setting [1], 0.354 ± 0.019; under setting [2], 1.023 ± 0.0058; under setting [3], 0.621 ± 0.029; under setting [4], 1.03 ± 0.027; under setting [5], 0.0439 ± 0.00099; under setting [6], 1.017 ± 0.0058.

As for `CC[C@]1(O)C[C@@H]2CN(CCc3c([nH]c4ccccc34)[C@@](C(=O)OC)(c3cc4c(cc3OC)N(C)[C@H]3[C@@](O)(C(=O)OC)[C@H](OC(C)=O)[C@]5(CC)C=CCN6CC[C@]43[C@@H]65)C2)C1` [Vinblastine sulfate salt], the normalised cell viability under setting [1] came to 0.361 ± 0.02; the normalised cell viability under setting [2] stood at 0.337 ± 0.021; the normalised cell viability under setting [3] turned out to be 0.795 ± 0.17; the normalised cell viability under setting [4] was determined as 0.94 ± 0.023; the normalised cell viability under setting [5] is 0.0757 ± 0.0017; the normalised cell viability under setting [6] is 0.0495 ± 0.005.

The values above are taken from the supplement of paper PMC8285479.
